The text below walks through data of PubChem BioAssay (NCI).

Compounds without any hit were thinned out: in the full panel of roughly 83,000, 20% have a hit.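 Method: cells in 96-well plates; compound added at one concentration; 48 h incubation; percent growth measured; values under 10 scored active.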 Unmarked numbers belong to inactive results. Active and inactive are the calls of the source.

Holding throughout (experiment): NCI-60 one-dose screen, 48 h (100 = growth as untreated, 0 = no growth, -100 = all killed)
One test concerns SR leukemia. The note with it: 10 µM unless noted.
The test system of another test is RPMI-8226 leukemia. Particulars: 10 µM unless noted.
The test system of the next test is OVCAR-8 ovarian. The note with it: 10 µM unless noted.
Another test has as its system OVCAR-5 ovarian. Particulars: 10 µM unless noted.
A further test concerns OVCAR-4 ovarian. The note with it: 10 µM unless noted.
For the next test, the system named is SK-OV-3 ovarian. Particulars: 10 µM unless noted.
A further test deals with IGROV1 ovarian. The note with it: 10 µM unless noted.
In another test the test system is OVCAR-3 ovarian. The note with it: 10 µM unless noted.
Another test relates to HS 578T breast. The note with it: 10 µM.
Another test concerns NCI/ADR-RES ovarian. The note with it: 10 µM unless noted.
A further test relates to T-47D breast. The note with it: 10 µM unless noted.
The test system of the next test is BT-549 breast. The note with it: 10 µM unless noted.
The test system of another test is MDA-MB-435 melanoma. The note with it: 10 µM unless noted.
A further test has as its system SW-620 colon. The note with it: 10 µM unless noted.
The test system of the next test is HCT-116 colon. Particulars: 10 µM unless noted.
The subject of the next test is HCC-2998 colon. Particulars: 10 µM.
A further test deals with KM12 colon. Particulars: 10 µM unless noted.
The test system of the next test is MCF7 breast. Particulars: 10 µM unless noted.

Take `CN(N)c1nc2sc3c(c2c(=O)[nH]1)CCCC3`: the growth in the test with SR leukemia is 104%; in the test on RPMI-8226 leukemia, 103%; with OVCAR-8 ovarian, 102%; in the test with OVCAR-5 ovarian, 131%; in the test on OVCAR-4 ovarian it was 103%; with SK-OV-3 ovarian, 82.7%. For the same compound, the growth in the test with IGROV1 ovarian was 90.1%; in the test on OVCAR-3 ovarian, 99.7%; with HS 578T breast it was 94.6%; in the test on NCI/ADR-RES ovarian it was 104%; in the test on T-47D breast, 76.6%; in the test on BT-549 breast, 91.2%. The growth is 97.1% with MDA-MB-435 melanoma; 101% in the test with SW-620 colon; 94.9% in the test on HCT-116 colon; 96% with HCC-2998 colon; 95.7% in the test with KM12 colon.
Turning to `CCN1/C(=C/C=C/c2n(-c3ccccc3)c3ccc(-c4nc5ccccc5s4)cc3[n+]2CC)N(c2ccccc2)c2ccc(-c3nc4ccccc4s3)cc21`, the growth in the test on SR leukemia was 15.5%; in the test with RPMI-8226 leukemia, 8.29% (active); with OVCAR-8 ovarian, 10.6%; in the test with OVCAR-5 ovarian it was 31.4%; in the test on OVCAR-4 ovarian, 24.7%; in the test with SK-OV-3 ovarian, -4.86% (active). Also, the growth was 14% with IGROV1 ovarian; -0.0306% (active) with OVCAR-3 ovarian; 28.2% with HS 578T breast; 52.3% in the test with NCI/ADR-RES ovarian; 5.56% (active) with T-47D breast; -5.34% (active) with BT-549 breast. Moreover, the growth in the test on MDA-MB-435 melanoma is -41.1% (active); in the test on SW-620 colon, 16.7%; in the test on MCF7 breast, 11.2%; in the test with HCT-116 colon, 10.8%; with KM12 colon it was 10.6%.
With `COC(=O)[C@H](Cc1ccc(O)cc1)NC(=O)[C@@H](OC)[C@@H]1Cc2cc3cc(OC4CC(OC5CC(O)C(O)C(C)O5)C(O)C(C)O4)c(C)c(O)c3c(O)c2C(=O)[C@H]1OC1CC(OC2CC(OC3CC(C)(O)C(O)C(C)O3)C(O)C(C)O2)C(O)C(C)O1` (stereo not given in full), the growth is 9.7% (active) in the test on SR leukemia; -5.59% (active) with RPMI-8226 leukemia; 9.74% (active) in the test with OVCAR-8 ovarian; 10.6% in the test with OVCAR-5 ovarian; 7.27% (active) in the test on OVCAR-4 ovarian; 20.7% in the test with SK-OV-3 ovarian. Further, the growth with IGROV1 ovarian was 31.2%; in the test with OVCAR-3 ovarian, 5.52% (active); with HS 578T breast, -9.2% (active); in the test with NCI/ADR-RES ovarian it was 85.6%; in the test with T-47D breast, 4.63% (active); in the test on BT-549 breast it was -36.9% (active). The growth in the test with MDA-MB-435 melanoma was -26.8% (active); with SW-620 colon, 11.3%; in the test on MCF7 breast it was 8.15% (active); in the test with HCT-116 colon, 4.11% (active); in the test on KM12 colon it was 5.68% (active).
Take `COc1ccc2c(CCC(c3ccccc3)c3ccccc3)c3[n+](cc2c1OC)CCc1cc2c(cc1-3)OCO2`: the growth in the test on SR leukemia was -29.9% (active); with RPMI-8226 leukemia it was -9.79% (active); in the test with OVCAR-8 ovarian, 2.77% (active); in the test with OVCAR-5 ovarian, 29%; in the test on OVCAR-4 ovarian, 13.3%; in the test with SK-OV-3 ovarian, -12.8% (active). The growth in the test on IGROV1 ovarian was 22.9%; with OVCAR-3 ovarian it was -0.03% (active); with HS 578T breast, 20.7%; with NCI/ADR-RES ovarian it was 78.9%; with T-47D breast it was 5.67% (active); in the test with BT-549 breast, -29.1% (active). The growth in the test on MDA-MB-435 melanoma was -72% (active); in the test on SW-620 colon, 11.5%; with HCT-116 colon, 6.81% (active); in the test on HCC-2998 colon, -13.7% (active).
In the case of `CC(C)(C)OC(=O)N1CCC(O)[C@@H](O[Si](c2ccccc2)(c2ccccc2)C(C)(C)C)[C@H]1/C=C/c1ccccc1` (stereo not given in full), the growth is 32.6% with SR leukemia; 25.2% in the test on RPMI-8226 leukemia; 59.5% with OVCAR-8 ovarian; 71.5% in the test on OVCAR-5 ovarian; 21.3% with OVCAR-4 ovarian; 56.3% in the test on SK-OV-3 ovarian. Besides, the growth in the test with IGROV1 ovarian is 60.6%; in the test on OVCAR-3 ovarian, 43.6%; in the test on HS 578T breast, 55.8%; in the test on NCI/ADR-RES ovarian, 69.3%; in the test on T-47D breast it was 21.4%; in the test with BT-549 breast, 63%. Further, the growth in the test with MDA-MB-435 melanoma is 57.4%; in the test with SW-620 colon, 50.9%; with HCC-2998 colon, 44.8%.
Take `COc1ccc2c(CCCC(c3ccccc3)c3ccccc3)c3[n+](cc2c1OC)CCc1cc2c(cc1-3)OCO2`: the growth in the test on SR leukemia is -35% (active); in the test on RPMI-8226 leukemia it was -38.8% (active); in the test with OVCAR-8 ovarian, -47.6% (active); in the test with OVCAR-5 ovarian, 31.8%; in the test on OVCAR-4 ovarian, -81.3% (active); with SK-OV-3 ovarian, -13.4% (active). The growth is 5.13% (active) in the test with IGROV1 ovarian; -74.6% (active) in the test with OVCAR-3 ovarian; -16.8% (active) in the test with HS 578T breast; 71.7% in the test on NCI/ADR-RES ovarian; -15.6% (active) in the test on T-47D breast; -65.6% (active) in the test on BT-549 breast. Also, the growth is -90.7% (active) in the test with MDA-MB-435 melanoma; 0.287% (active) with SW-620 colon; -3.37% (active) in the test on MCF7 breast; -33.9% (active) in the test with HCT-116 colon; -65% (active) in the test with KM12 colon.
For `Cc1cc2c(-c3nc4ccccn4c3N)c(O)c(O)cc2c(O)c1-c1c(C)cc2c(-c3nc4ccccn4c3N)c(O)c(O)cc2c1O`, the growth in the test with SR leukemia was 26.9%; in the test on RPMI-8226 leukemia it was 9.18% (active); in the test on OVCAR-8 ovarian, 19.9%; in the test with OVCAR-5 ovarian it was 36.7%; with OVCAR-4 ovarian, 33.7%; with SK-OV-3 ovarian, -10.4% (active). For the same compound, the growth in the test with IGROV1 ovarian is 28.9%; in the test with OVCAR-3 ovarian, 26.5%; in the test with HS 578T breast, 37.6%; in the test with NCI/ADR-RES ovarian, 26.4%; in the test with T-47D breast it was 14.6%; with BT-549 breast it was 21.2%. For the same compound, the growth in the test with MDA-MB-435 melanoma was 13.4%; in the test with SW-620 colon, 22.7%; with MCF7 breast, 10.7%; in the test with HCC-2998 colon it was 30.7%; with KM12 colon, 22.1%.
Turning to `O=c1nc2c(-c3nc4ccccc4s3)n[nH]n2c2sc3c(c12)CCCC3`, the growth in the test with SR leukemia was 90.6%; with RPMI-8226 leukemia, 94.3%; with OVCAR-8 ovarian, 94%; in the test on OVCAR-5 ovarian it was 120%; with OVCAR-4 ovarian it was 115%; with SK-OV-3 ovarian, 92.3%. Besides, the growth in the test on IGROV1 ovarian was 101%; in the test on OVCAR-3 ovarian, 95%; with HS 578T breast, 94.3%; with NCI/ADR-RES ovarian, 96.9%; in the test on T-47D breast, 78.9%; in the test with BT-549 breast, 94.1%. For the same compound, the growth in the test on MDA-MB-435 melanoma is 110%; with SW-620 colon, 100%; in the test with MCF7 breast, 89.1%; with HCC-2998 colon, 103%; with KM12 colon, 96.7%.
On to `CCN(CC)C(=O)C[N+](C)(C)CCOC(c1ccccc1)c1ccccc1`, for which the growth is 108% in the test on SR leukemia; 114% in the test with RPMI-8226 leukemia; 110% in the test with OVCAR-8 ovarian; 100% in the test on OVCAR-5 ovarian; 89.5% in the test with OVCAR-4 ovarian; 107% with SK-OV-3 ovarian. Further, the growth in the test on IGROV1 ovarian is 102%; with OVCAR-3 ovarian it was 103%; with HS 578T breast, 112%; in the test on NCI/ADR-RES ovarian, 99.1%; with T-47D breast, 105%; with BT-549 breast, 99.3%. Moreover, the growth in the test on MDA-MB-435 melanoma was 93.2%; in the test with SW-620 colon it was 111%; in the test with MCF7 breast it was 93.4%; in the test on HCC-2998 colon it was 93%; in the test with KM12 colon, 102%.
